Reference: PubChem BioAssay (NCI)
About 83,000 compounds went through this panel and 20% of them were active in at least one assay; those are over-represented in the sample as a whole.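 In brief: 96-well plates, 48 h treatment, single concentration, percent growth endpoint.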 Values without a mark were called inactive. Activity calls are given as the source filed them. Rule for the calls: active = growth percent below 10; inactive = the rest.

Test system: HL-60(TB) leukemia
Experiment: NCI-60 one-dose screen, 48 h (100 = growth as untreated, 0 = no growth, -100 = all killed)
Conditions: 10 µM unless noted

Structure (SMILES)	growth
COc1ccc2nc3cc([N+](=O)[O-])ccc3c(NNc3ccccc3)c2c1	121%
O=C(NNc1nc2cc(F)ccc2n2c(CN3CCOCC3)ccc12)c1ccccc1	-1.51% (active)
COc1cc(-c2cc(/C=C3\C(=O)Nc4ccc(Cl)cc43)[nH]n2)cc(OC)c1OC	-26% (active)
O=C(CCCCC(=O)Oc1c(Cl)cc(Cl)cc1[N+](=O)[O-])Oc1c(Cl)cc(Cl)cc1[N+](=O)[O-]	81.9%
COc1ccc2c(c1OC)C(=O)O[C@@H]2[C@H]1c2c(c(C#CC#Cc3ccc(F)c(F)c3)c3c(c2OC)OCO3)CCN1C	76.9%
C=C(C)[C@@H]1CC[C@]2(C(=O)NCCCN)CC[C@]3(C)[C@H](CC[C@@H]4[C@@]5(C)CC[C@H](O)C(C)(C)[C@@H]5CC[C@]43C)[C@@H]12	1.25% [100 µM] (active)
Oc1ccc(CNNc2ccnc3c(O)cccc23)c2cccnc12	-7.85% (active)
Cc1ccc(S(=O)(=O)Oc2cc(OS(=O)(=O)c3ccc(C)cc3)cc(OS(=O)(=O)c3ccc(C)cc3)c2)cc1	107%
O=C(NCCCCCCNC(=O)OCc1ccc2c(Cl)cc(Cl)c(O)c2n1)OCc1ccc2c(Cl)cc(Cl)c(O)c2n1	-46.2% (active)
O=C1Nc2c(ccc(Cl)c2Cl)/C1=C\c1cc(C(F)(F)F)cc(C(F)(F)F)c1	-29.3% (active)
O=C(Nc1ccc(C(=O)Nc2ccc(C3=NCCCN3)cc2)cc1)Nc1ccc(C2=NCCCN2)cc1	44.2%
CC1(C)CCC(C)(C)NC(=S)N1	89.3%
O=C(CN1CCN(c2cc3c(cc2F)c(=O)c(C(=O)O)cn3C2CC2)CC1)N/N=C/c1ccco1	103%
C=C(C)C(=O)Nc1ccc(NC(C)C)cc1	129%
O=[N+]([O-])c1cc(F)c2cccnc2c1O	72.9%
O=S(=O)(Nc1ccc(Cl)c(F)c1)c1ccc(-c2cnc(C3CC3)o2)cc1	0.942% (active)
c1ccc(Cn2cc3c(c2)-c2oncc2CC3)cc1	11.5%
CCCCCn1c(C)cc(/C=C\c2ccc3cc(C)ccc3[n+]2C)c1C	-6.41% (active)
COC1=CC(=O)c2c(O)c3c(c(O)c2C1=O)CC(C)(O)OC3 (stereo not drawn)	-57.1% (active)

Structure (SMILES)	growth
N#CC1=C(c2ccccc2)Nc2c(c(-c3ccc(Cl)cc3)nn2-c2ccccc2)C12C(=O)Nc1ccc(Cl)cc12 (stereo not drawn)	48.2%
CC(Sc1ccccc1)C(=O)O (stereo not drawn)	143%
CCc1ccc2nc(NC(=O)Cc3csc(NC(=O)c4ccco4)n3)sc2c1	74.2%
O=S1(=O)NCCCN1CCNc1nccc(-c2c(-c3cccc(O)c3)nc3sccn23)n1	73.3%
COc1ccc(-c2nc(-c3cc(OC)cc(OC)c3)[nH]c2-c2ccc(OC)cc2)cc1	30.1%
COc1ccc(NC(=O)c2ccc(NC3=C(c4ccc(Cl)cc4)C(=O)NC3=O)cc2)cc1	80.3%
COc1c(Cl)ccc2c(-c3nc4cc(Cl)c(F)cc4s3)cc(=O)oc12	-18.1% (active)
Cc1c(Cl)cccc1NC(=O)c1sc2nc3c(cc2c1N)COCC3	2.35% (active)
O=C(Cn1nnc2ccccc21)Nc1ccc(-c2nc3ccccc3s2)cc1	90.8%
CN1CCN(c2ccc3nc(-c4[nH]ncc4Nc4ncnc5[nH]ccc45)[nH]c3c2)CC1	-28.6% (active)
O=[N+]([O-])c1cc[n+]([O-])cc1	36.1%
O=C1/C(=C\c2ccccn2)c2ccccc2N1c1c(Cl)cccc1Cl	1.39% (active)
CNC(=O)NCC1OC(n2cnc3c(NC(=O)Nc4ccccc4)ncnc32)C2OC(C)(C)OC12 (stereo not drawn)	83.9%
COc1cc([C@@H](CCO)C[C@H](C)c2ccc3ccccc3c2)cc(OC)c1OC	6.14% (active)
CCCCCCCOc1cccc(/C=C2/C(=O)N=C3SCCCN32)c1	95.2%
COc1cc(C#N)cc(OC)c1OCCN(CCOc1c(OC)cc(C#N)cc1OC)S(=O)(=O)c1ccc(C)cc1	102%
O=[N+]([O-])c1ccc(-c2nc(N(CCO)CCO)c3ccccc3n2)o1	-11.1% (active)
CNCC[C@H](Oc1cccc2ccccc12)c1cccs1	85.5%
COC(=O)c1nc(-c2ccccc2)oc1S(=O)(=O)n1nc(-c2ccccc2)cc1N	58.9%
